# Assay outcomes from PubChem.
# Compounds with a hit are over-represented: about 2.2% of the library has one in this group of screens.
# CHT inh: inhibitors of human choline transporter CHT; CHT-expressing cells, membrane potential dye, choline response; stronger effect = lower value; AID 488975; B-score at 10 µM; Q9GZV3; 310,000 compounds, 0.86% hits;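 active = B-score over 3 SD under the library average, and starting fluorescence ratio not unusually high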;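 note: choline stimulus applied at its EC90 after an EC20 pre-addition; B-score computed on integrated fluorescence ratio after choline addition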
# CHT PAM: allosterically activates the human high affinity choline transporter; Q9GZV3; CHT-expressing cells, membrane potential dye, choline EC20; stronger effect = higher value; LV-AA mutant CHT in HEK293 cells; B-score at 10 µM; 310,000 compounds, 0.49% hits; AID 488977;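 active = initial fluorescence not abnormally high and integrated response B-score, plate-corrected, over 3 SD above library mean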
# VLA-4 inh: inhibition in a human VLA-4 binding assay | P13612 | VLA-4 expressing cells, ligand binding flow cytometry | inhibition, % (about 7 µM as worked out from the volumes in the protocol) | 330,000 compounds, 0.2% hits; in the data active = inhibition above about 50%
# HIF activator: HIF pathway transcriptional activation. U2OS HRE-luciferase reporter, luminescence; normalized: DMSO 0%, desferrioxamine 100%. activation, % at 7.5 µM (by protocol). 300,000 compounds, 0.32% hits. AID 1910;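 active = mean activation of at least 10% of the iron chelator positive control signal, with at least half of replicates also reaching 10%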
# Platelet DG rel: platelet dense granule release activity; human platelet-rich plasma, SFLLRN dense granule ATP release, luminescence; inhibition, %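 (compounds screened at 7.5 µM in platelet-rich plasma)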; 300,000 compounds, 0.22% hits;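 active = mean replicate score, as percent of positive control, at or above 50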
# AI-2 QS mod: Vibrio harveyi AI-2 quorum sensing modulation; activity change, % at 7.5 µM; Vibrio harveyi JMH597 AI-2 luminescence/OD600 ratio, 9 h; stronger effect = lower value; strain lacks LuxN and CqsS sensors; 0 = neutral-control median; 300,000 compounds, 0.4% hits; in the data active = activity change below about -75%, passing the limit was not always enough;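 note: luminescence divided by OD600 gain over 9 h not by final OD600 alone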
# CHT act confirm: human CHT activation, confirmatory screen; shares compounds with CHT PAM; CHT-expressing cells, membrane potential dye fluorescence (FDSS); % of choline EC20–EC90 response window; HEK293 expressing CHT LV-AA mutant; choline added at its EC20; activation, % at 10 µM; 2,500 compounds, 91% hits; AID 504833;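 active = primary screen active, with duplicate mean activation above negative control mean plus 3 SD, cut at about 11% in these data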
# HEK293 MP dye: activity in parental HEK293 cells lacking CHT. membrane potential dye fluorescence (FDSS); measured after EC20 choline addition. 2,500 compounds, 62% hits. ratio readout change at 10 µM, hits read low. shares compounds with CHT PAM;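 active = duplicate-averaged ratio beyond 3 SD from buffer wells, up or down, though filed actives are nearly all decreases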
# Starred values were filed as active, the others as inactive; i = inactive; . = no result given; ! = not confirmed by another sample.
SMILES,CHT inh,CHT PAM,VLA-4 inh,HIF activator,Platelet DG rel,AI-2 QS mod,CHT act confirm,HEK293 MP dye
CCN1/C(=C/c2ccc3cccc(C)c3[n+]2CC)Sc2ccccc21,i,i,.,3,-5,99,12*,i
Cc1ccccc1Cn1cnc2c([N+](=O)[O-])c(C)c(C)cc21,i,i,-6,0,0,42,.,.
CCCCCCCCCCOC(=O)Cn1c(COc2ccc(OC)cc2)[n+](C)c2ccccc21,i,13*,-8,1,5,1,28*,-42*
CC(=O)N[C@H]1[C@H](Oc2ccc3c(c2)CCC2C3CC[C@]3(C)C(=O)CCC23)O[C@H](CO)[C@@H](O)[C@@H]1O (stereo partly drawn),i,i,7,0,-5,14,.,.
Cn1nc(C(=O)OCC(=O)Nc2ccc(S(N)(=O)=O)cc2)c2ccccc2c1=O,i,i,-3,0,4,29,.,.
COc1ccc(-c2cc(C(=O)NN3CCOCC3)c3ccccc3n2)cc1OC,.,.,.,-1,-2,14,.,.
CCSc1cnn(-c2ccccc2)c(=O)c1Cl,i,i,15,-1,-3,14,.,.
Cc1cc(=O)oc2c3c(cc(OCC(=O)NCCCn4ccnc4)c12)OC(C)(C)CC3,i,i,-21,0,2,2,24*,-36*
O=C(c1ccco1)N1CCN(Cc2cc(=O)c(OCc3ccc([N+](=O)[O-])cc3)co2)CC1,i,i,13,0,23,18,.,.
Cc1cc(N2CCN(C(=O)c3ccco3)CC2)c2ccccc2n1,i,6.9*,-2,0,2,1,39*,-53*
COc1ccc(N2CCN(c3oc(COc4ccc(Cl)cc4)nc3C#N)CC2)cc1,i,8*,2,0,11,12,36*,i
CCOc1ccc(-c2c(C(=O)N/N=C/c3cccc(Br)c3)nnn2-c2nonc2N)cc1,i,i,2,0,18,23,.,.
CCOC(=O)c1c(CN2CCOCC2)n(C)c2cc(Br)c(O)c(CN(C)C)c12,i,7.4*!,1,0,3,29,45*,-33*
O=C(CSc1nc(-c2ccc(F)cc2)cs1)NCC1CCCO1 (stereo not drawn),.,.,14,.,.,.,.,.
O=C(CSc1ncn[nH]1)c1ccc(OC(F)F)cc1,i,7.2*,12,1,-9,11,1,i
O=C(O)C1Sc2[nH]c(=O)sc2C2c3ccc(O)cc3OC(=O)C12 (stereo not drawn),i,i,2,0,2,6,.,.
CCC(C)c1ccccc1N1CC(C(=O)Nc2ccccc2N2CCCC2)CC1=O (stereo not drawn),i,i,6,0,19,16,29*,i
CCN1CCN(c2cc(N3CCN(C(=O)c4ccco4)CC3)c3c4c(onc24)-c2ccccc2C3=O)CC1,i,i,-375,-2,2,-2,25*,-52*
CCN(c1ccccc1)S(=O)(=O)c1ccc(Oc2ccccc2C(C)=O)nc1,.,.,3,.,.,.,.,.
CC1(C)NC(=O)N(CC(=O)Nc2ccc(-n3cnnn3)cc2)C1=O,.,.,-6,.,.,.,.,.
Cn1c(=O)c2c(nc(SCCN3CCCCC3)n2C)n(C)c1=O,i,i,13,3,-3,16,56*,-72*
CCOC(=O)COc1c(Cl)cc(/C=C2\N=C(C)OC2=O)cc1OC,i,i,0,-1,13,25,.,.
Cn1cnc2c(N3CCCCC3)nccc21,i,8.7*,8,0,3,20,71*,-64*
Cc1onc(-c2ccccc2)c1C(=O)N(C)CC(=O)Nc1ccc(F)c(F)c1F,.,.,24,.,.,.,.,.
C[C@@H](C(=O)NNC(=O)c1ccc(Cl)cc1)N1C(=O)C2CC=CCC2C1=O (stereo partly drawn),.,.,-6,.,.,.,.,.
SMILES,CHT inh,CHT PAM,VLA-4 inh,HIF activator,Platelet DG rel,AI-2 QS mod,CHT act confirm,HEK293 MP dye
Cc1cc(N2CCN(C)CC2)ccc1NC(=O)c1ccc(-c2ccc(Cl)cc2)o1,i,i,1,-1,6,27,4,i
CCCc1cc(=O)oc2c(C)c(OCC(=O)NCCCn3ccnc3)ccc12,i,i,6,0,-1,10,44*,-44*
CN(c1ccc(F)cc1)S(=O)(=O)c1ccc(Cl)c(C(=O)NCc2ccco2)c1,.,.,11,.,.,.,.,.
CCOC(=O)NC(Nc1sc2c(c1C(=O)OC)CCN(C)C2)(C(F)(F)F)C(F)(F)F,i,7.6*,-2,0,-2,19,8,-50*
COc1ccc(-c2noc(CSc3nc4ccccc4c(=O)n3-c3ccccc3)n2)cc1OC,i,i,6,0,3,2,14*,i
Cc1cccc(C)c1NC(=O)CCn1cnc2ccccc2c1=O,i,i,10,-1,3,24,.,.
CCOc1ccc2oc(C(=O)NNC(=O)c3csc(N4CCOCC4)n3)c(C)c2c1,i,i,8,0,-7,31,.,.
CC(Sc1ccccc1)C(=O)N1CCN(S(=O)(=O)c2cccc(Br)c2)CC1 (stereo not drawn),i,i,-7,0,2,-12,.,.
O=C(COC(=O)c1cc[n+]([O-])cc1)Nc1cc([N+](=O)[O-])ccc1Cl,i,i,-6,0,-4,18,40*,-50*
Cc1sc2ncnc(NCCCn3ccnc3)c2c1C,i,i,-4,-2,1,15,48*,-51*
Cc1cc(C)nc(NC(N)=NCCc2c[nH]c3ccccc23)n1,i,8.6*,-8,-1,20,32,60*,-61*
CCN1CCN(Cc2ccc(NC(=O)c3cc(NC(=O)c4ccc5n[nH]nc5c4)cc(OC)c3)cc2C(F)(F)F)CC1,i,i,-11,1,1,15,.,.
COc1nnc(-c2ccc(N3CCOCC3)c(NC(=O)C3CCCCC3)c2)c2ccccc12,i,i,-11,-2,1,14,7,i
COc1cccc(NC(=O)CN(C)C(=O)CN2C(=O)NC(C)(c3ccc4ccccc4c3)C2=O)c1 (stereo not drawn),i,i,14,-1,7,-2,.,.
CCc1nccn1Cc1cc(C=O)ccc1OC,i,i,2,0,-20,14,61*,-44*
CCOC(=O)c1cn(CC)c2ccc(Br)cc2c1=O,i,i,-4,-1,3,26,44*,-36*
CC(NC(=O)C1CCN(C(=O)Nc2ccccc2)CC1)c1ccccc1 (stereo not drawn),i,i,-3,0,-10,11,0,i
